Sampled rows, rich in hits. Any-hit rate of the full collection: about 2.6%.
PHOSPHO1 block – PubChem AID 1565; recombinant PHOSPHO1, absorbance phosphatase assay; 1.1% of 290,000 active; Phosphoethanolamine/phosphocholine phosphatase (Homo sapiens), Q8TCT1; inhibition, % at 13.3 µM; in the data active = inhibition above about 60%
Target sequence (Q8TCT1 whole entry, looked up): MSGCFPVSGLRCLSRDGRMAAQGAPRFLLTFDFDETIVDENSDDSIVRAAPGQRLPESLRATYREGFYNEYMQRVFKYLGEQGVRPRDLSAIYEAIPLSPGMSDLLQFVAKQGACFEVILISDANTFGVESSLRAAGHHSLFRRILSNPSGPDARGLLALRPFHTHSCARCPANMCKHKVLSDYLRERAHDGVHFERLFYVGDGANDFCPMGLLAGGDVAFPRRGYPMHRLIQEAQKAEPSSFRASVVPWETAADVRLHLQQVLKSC
PABP polyA inh – PABP poly(A) RNA binding inhibitors, primary screen, biochemical, fluorescence polarization, uHTS; calls only at 35 µM; AID 2014, 2009; 1% of 290,000 active; Polyadenylate-binding protein 1 (Homo sapiens), P11940;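 note: calls also rest on retests at 20 µM and on dose response follow-up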
ABCB6 inh 2 – ABCB6 transporter inhibitors, primary screen, K562-ABCB6 cells, flow cytometry, MLPCN library; ATP-binding cassette sub-family B member 6 (Homo sapiens), Q9NP58; K562-ABCB6 porphyrin accumulation, 1 h; hits give low values; fluorescence ratio to DMSO, % at 10 µM; 0.19% of 360,000 active;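 active = fluorescence ratio to DMSO below 75%, the collection mean minus 3 SD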;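 note: signal is porphyrin accumulated inside mitochondria; 100% equals median channel fluorescence of DMSO control wells; lower ratio means ABCB6 inhibition with less porphyrin fluorescence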
PABP1 MLLE inh – inhibitors of PABP1 MLLE–PAM2 peptide binding, primary screen, biochemical, fluorescence polarization, FITC-PAM2, GST-MLLE; 0.36% of 360,000 active; inhibition, % at 20 µM; in the data active = inhibition above about 35%, passing the limit was not always enough;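 note: plate controls were DMSO wells with GST-MLLE for no effect and wells lacking GST-MLLE protein for full effect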
eIF4H FP inh – human eIF4H binding inhibitors, primary screen, translation initiation inhibitor project, biochemical, uHTS, fluorescence polarization | inhibition, % at 35 µM | AID 2012, 2009 | Eukaryotic translation initiation factor 4H (Homo sapiens), Q15056 | 0.94% of 290,000 active | eIF4H fluorescence polarization binding assay;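 note: calls also rest on retests at 20 µM and on dose response follow-up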
AI-2 QS modul – Vibrio harveyi AI-2 quorum sensing modulators, primary screen, JMH597 strain, luminescence/OD600 ratio | activity change, % at 7.5 µM | Vibrio harveyi JMH597 AI-2 luminescence/OD600 ratio, 9 h; hits give low values; strain lacks LuxN and CqsS sensors; 0 = neutral-control median | 0.4% of 300,000 active; in the data active = activity change below about -75%, passing the limit was not always enough;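 note: luminescence divided by OD600 gain over 9 h not by final OD600 alone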
ABCB6 blocker 1 – ABCB6 transporter inhibitors, confirmation, K562-ABCB6 cells, flow cytometry, cherry pick 1. ratio response (% of DMSO), % at 10 µM. K562-ABCB6 porphyrin accumulation, 1 h; hits give low values. 700 tested, under 10 active. shares compounds with ABCB6 inh 2;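 active = repeat-averaged ratio response below 75% of DMSO, the collection mean minus 3 SD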;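 note: median porphyrin fluorescence at 575 nm with 488 nm excitation from mitochondria; lower ratio means less porphyrin signal so ABCB6 inhibition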
Active calls of the source: *; i = inactive; . = not tested or not shown. Unless noted, the rule behind the calls is not given here.

SMILES	PHOSPHO1 block	PABP polyA inh	ABCB6 inh 2	PABP1 MLLE inh	eIF4H FP inh	AI-2 QS modul	ABCB6 blocker 1
Cc1cc(=O)[nH]c(SCC(=O)Nc2ccccc2C)n1	24.8	i	83.0	-8.3	5.9	39.7	.
c1ccc(OCCNc2ccn3nc(-c4ccc(OCCN5CCOCC5)cc4)cc3n2)cc1	.	.	74.0*	-17.3	.	.	100.0
CC(C)C(=O)Nc1ccccc1-c1nc2ccccc2[nH]c1=O	.	i	97.0	-10.1	-9.4	6.7	.
O=C(Nc1cccnc1)C1Cc2c(-c3ccco3)ccnc2O1 (centres undefined)	.	.	74.0*	3.9	.	.	97.0
COc1cccc(C2CC(c3cccs3)=NN2C(=O)CSc2nc3ccccc3o2)c1OC (centres undefined)	1.1	i	70.0*	9.4	2.3	31.9	97.0
CCN(c1cccc(C(F)(F)F)c1)S(=O)(=O)c1ccc2c(c1)CCN2C(=O)C1CC1	-3.4	i	72.0*	-7.6	2.4	12.7	101.0
CCn1cc([N+](=O)[O-])c(C(=O)Nc2ccn(Cc3ccccc3F)n2)n1	18.7	i	71.0*	4.2	-2.7	-1.0	103.0
CC(C)(C)c1ccc(Cn2nnc3c(=O)[nH]c(C4CCN(C(=O)Cc5cccs5)CC4)nc32)cc1	14.7	i	68.0*	-6.3	-2.6	14.0	96.0
CCNC(=O)C1(C)CCCN(CCOc2ccc(Cl)cc2)C1 (centres undefined)	.	.	100.0	8.5	.	.	.
Cc1cc(NC(=O)c2c(F)cccc2F)n(-c2nc3ccccc3[nH]2)n1	42.0	i	71.0*	-1.2	4.3	40.8	95.0
COc1cc(C(=S)N2CCOCC2)cc(OC)c1OS(=O)(=O)c1ccc(NC(C)=O)cc1	19.4	i	100.0	14.1	-6.6	11.3	.
C[C@H](NC(=O)C1CCN(S(=O)(=O)c2ccccc2)CC1)C(=O)NC1CC1	.	.	96.0	0.4	.	.	.
Cc1cccn2c(=O)c3cc(S(=O)(=O)c4ccccc4)c(=N)n(Cc4ccco4)c3nc12	-26.1	i	66.0*	8.9	86.0	28.0	104.0
Cc1cccc(C)c1OCCOC(=O)c1cccc(S(=O)(=O)N2CCOCC2)c1	.	.	71.0*	10.8	.	.	100.0
CC1(C(=O)N2CCN(C(=O)c3ccco3)CC2)CCN1Cc1ccccc1OC(F)F (centres undefined)	.	.	70.0*	7.9	.	.	99.0
Clc1nnc(Cl)c2c1ncn2Cc1ccccc1	28.3	i	73.0*	-8.6	0.6	8.7	100.0
CSc1ccc(-c2cccc3nncn23)cc1	.	.	65.0*	7.1	.	.	98.0
CC(=O)c1ccc(Cc2ccc(C(C)=O)s2)s1	.	.	104.0	28.7	.	.	.
CCOc1ccc(-c2n[nH]c(=S)o2)cc1	51.9	i	107.0	-98.5	2.0	19.4	.
N#Cc1ccccc1CN1C(=O)S/C(=C/c2cccn2-c2ccc(C(=O)O)cc2)C1=O	-1.4	i	105.0	12.7	76.7	41.4	.
CC(NC(=O)CN1CCc2ccccc21)c1ccccc1 (centres undefined)	-1.4	i	59.0*	-9.3	-13.2	45.3	103.0
O=S1(=O)CC(N2CCCC2)CN1Cc1cn(Cc2ccc(F)cc2)nn1 (centres undefined)	.	.	99.0	.	.	.	.
C=CCn1c(SCC(=O)NCCO)nc2sc(C)c(C)c2c1=O	-9.7	i	102.0	-18.5	-5.3	15.5	.
CC1CCN(C(=O)CCc2nnc3ccc(N4CCC5(CC4)OCCO5)nn23)CC1	27.9	i	100.0	1.5	-7.9	16.7	99.0
Cc1cccc(OCCSc2nc3ncnc(N)c3[nH]2)c1	-7.7	i	71.0*	-9.4	10.0	-6.8	102.0
SMILES	PHOSPHO1 block	PABP polyA inh	ABCB6 inh 2	PABP1 MLLE inh	eIF4H FP inh	AI-2 QS modul	ABCB6 blocker 1
COc1ccc(C(c2nnnn2C(C)(C)C)N2CCN(c3nc4ccccc4s3)CC2)cc1OC (centres undefined)	8.7	i	100.0	4.0	-14.9	34.6	.
N#Cc1nn(-c2ccccc2)nc1N1CCCCC1	-18.5	i	69.0*	-2.8	-3.7	10.0	95.0
CCCOc1ccc(-c2nc(=S)[nH][nH]2)cc1	95.4*	i	69.0*	26.9	1.5	-84.5*	99.0
COc1ccccc1C1C(C#N)=C(N)N(N(C)C)C2=C1C(=O)CC(C)(C)C2 (centres undefined)	24.2	i	51.0*	2.9	-5.5	-9.1	96.0
CC(C)C[C@H]1CN(CCCC[C@H]2CNC(=O)C(=O)N2CC2CCCCC2)C(=O)C(=O)N1CCc1ccc(O)cc1	.	.	96.0	.	.	.	.
COC(=O)[C@]12CCCCC=C1N(Cc1ccco1)C(=O)[C@H](CC(=O)NCCC(C)C)C2	.	.	98.0	.	.	.	.
COCCNC(=O)C1(C)CCN(C(=O)c2cccc(C)c2C)C1 (centres undefined)	.	.	102.0	-4.2	.	.	.
CC(CN1CCCCC1)C(=O)NNC(=O)C12CC3CC(CC(C3)C1)C2 (centres undefined)	28.5	i	99.0	4.5	1.7	22.4	.
Cc1ccc(CN2C(=O)c3ccccc3C2c2nnnn2-c2c(C)cccc2C)cc1 (centres undefined)	.	.	95.0	.	.	.	.
COc1ccc(Cl)cc1NC(=O)CCCC(=O)c1ccccc1	.	i	61.0*	17.1	-12.6	10.8	99.0
COC(=O)c1ccc2c(c1)NC(=O)C(N1CCCC1)S2 (centres undefined)	18.1	i	106.0	-6.8	43.5	.	.
COc1ccccc1C(=O)Nc1cc(-c2ccc(C)cc2)no1	15.6	i	69.0*	16.2	-6.3	-2.2	97.0
CCCC(=O)O[C@@H]1C[C@@H](C)N(C(=O)c2ccccc2)c2ccc(C)cc21	8.7	i	72.0*	3.7	-4.3	26.5	100.0
CCNC(=O)C1(C)CCCN(C(=O)C2(c3ccc(Cl)cc3)CCCC2)C1 (centres undefined)	.	.	89.0	-18.5	.	.	.
CCCCOCCCNC(=O)C[C@@H]1C[C@@]2(C(=O)OCC)CCC=C2N(Cc2ccc3c(c2)OCO3)C1=O	.	.	97.0	.	.	.	.
Cc1ccccc1-n1c(-c2ccco2)n[nH]c1=S	6.2	i	94.0	30.4	1.1	-5.9	.
COc1ccc(NC(=O)C(c2ccc(OC)cc2)N(C)C(=O)Cc2cccs2)cc1 (centres undefined)	-5.2	i	94.0	9.0	-8.2	4.6	.
C[C@H](O)[C@@H]1C(=O)N2CCc3c([nH]c4ccccc34)[C@@H]2C[C@@H]1N(C)C(=O)c1ccco1	.	.	102.0	7.3	.	.	.
CCCCOC(=O)N1CCOCCOCCN(C(=O)OCCCC)CCOCCOCC1	14.4	i	94.0	-18.9	-3.5	-10.4	.
Cn1cccc1CC(=O)NNC(=S)Nc1ccc(F)cc1	-5.1	i	102.0	4.7	0.3	14.5	.
O=C(c1cccs1)N1CCC(c2nc3c(nnn3Cc3ccccc3Cl)c(=O)[nH]2)CC1	49.2	i	99.0	9.6	11.2	17.6	100.0

Screening data: PubChem BioAssay, several laboratories
